From PubChem
SW480 rerep – induces DNA re-replication in SW480 colon adenocarcinoma cells; SW480 DNA re-replication, Hoechst DNA content imaging, 48 h; Potency, µM (titrated, usually from 46.1 µM), inactives show at the highest dose re-replication activation, most hits filed as activators; 1.8% of 340,000 active; AID 624297; note: potency is the fitted concentration of half-maximal effect; % of control where 0% means no effect; nearly all actives have a fitted effect of over 55% in size
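First, 250 cells per well were seeded. Next, compound or vehicle (23 nL) was pinned in, plates sat 48 hr at 37 C. Finally Hoechst was added for 40 min before fluorescence scanning.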
MCF10A rerep – DNA re-replication induction in MCF 10a cells. MCF 10A DNA re-replication, Hoechst nuclear intensity, 48 h. Potency, µM (top dose mostly 46.1 µM), for the others: at the highest dose activity, positive = re-replication, most hits filed as activators. 2.9% of 350,000 active; note: potency is the fitted concentration of half-maximal effect; % of control where 0% means no effect; nearly all actives have a fitted effect of over 50% in size
Chronic BCR inh – blocks chronic active B-cell receptor signaling. Potency, µM (highest dose often 46.1 µM), inactives show at the top dose activity change, negative = inhibition, most hits filed as inhibitors. 0.05% of 340,000 active. ABC-DLBCL IkBa-CBG/CBR reporter, luminescence ratio, 4 h; active = well fitted inhibition curve with a large enough effect in the signal ratio, with a control signal flat, not every such curve was filed as active; inconclusive = small, poorly fitted or top-dose-only effect, or effect the other way, or a change in a side signal; the % refers to the signal ratio;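 note: potency is the fitted concentration of half-maximal effect; plate controls were basal doxycycline-induced cells for no effect and cells given 10 µM MG132 for full effect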
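Doxycycline induced both beetle luciferases in TMD8 lymphoma cells; IKK-driven degradation limits the IkappaBalpha-fused green signal, while red luminescence normalises for cell number and nonspecific effects. Compounds tested up to 46 uM, 4 hrs.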
DT40 TDP1 CPT – growth inhibition of DT40 Tdp1-/-;hTDP1 cells with camptothecin (screen for TDP1 inhibitors); chicken DT40 Tdp1-/-;hTDP1 cells + 20 nM CPT, ATP luminescence, 48 h; Potency, µM (titrated, usually from 46.2 µM), inactives show at the top dose activity change, negative = growth inhibition, actives largely listed as inhibitors; 12% of 420,000 active; note: potency is the fitted concentration of half-maximal effect; % is set by controls: 0 for no effect and ±100 for the full control effect; nearly all actives have a fitted effect of over 55% in size
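Cell growth measured by CellTiter-Glo luminescence after a minimum 48 h, 37 C compound exposure with 20 nM CPT in Tdp1-knockout DT40 cells stably expressing hTDP1, seeded 400/well; qHTS titration format.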
TDP1 cell noCPT – qHTS for Inhibitors of human tyrosyl-DNA phosphodiesterase 1 (TDP1): qHTS in cells in absence of CPT; 15% of 420,000 active; DT40 Tdp1-/- hTDP1 cells, no CPT, ATP luminescence, 48 h; AID 686978, 2013; Potency, µM (doses to about 46.2 µM), for inactives: at the top dose activity change, negative = growth inhibition, actives largely listed as inhibitors; note: potency is the fitted concentration of half-maximal effect; % is set by controls: 0 for no effect and ±100 for the full control effect; nearly all actives have a fitted effect of over 55% in size
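Camptothecin absent (DMSO only). Human TDP1-complemented DT40 knockout cells, 400 cells/well, 37 °C for minimum 48 hr; ATP measured via CellTiter-Glo, 30 min dark incubation, luminescence.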
IL1B secr inh – blocks inflammasome-driven IL-1 beta release | activity change, % at 57.5 µM | 4.7% of 360,000 active | THP-1 LPS/ATP IL-1B secretion, AlphaLISA, 16 h; stronger effect = lower value | AID 743279; in the data active = activity change below about -50%; inconclusive = mostly about -30% to -49%; note: % is set by controls: 0 for no effect and ±100 for the full control effect
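THP-1 cells pretreated 1 hr with compounds (up to 57.5 uM final), then stimulated with LPS (250 ng/mL final) plus ATP (1.25 mM final); secreted IL-1B measured by AlphaLISA after 16 hr, decreased signal indicating inhibition.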
An asterisk follows results filed as active; [ ] = dose if it differs, or a comment. Rows were chosen to be rich in hits. Some 19% of all compounds tested hit in one or more screens of this group. Unless noted, calls come from the whole dose curve; as a rule, active = well fitted curve in the direction sought with a large enough effect; inconclusive = small, poorly fitted or top-dose-only effect, or another doubt; inactive = no such curve, though single readings can be large; an effect the other way counts as inactive or inconclusive.

For CCC1=Nc2cc(C(=O)N3CCCCC3)ccc2Sc2ccc(C)cc21 the results were SW480 rerep -26%, MCF10A rerep 11%, Chronic BCR inh 0%, DT40 TDP1 CPT -24%, TDP1 cell noCPT inconclusive and IL1B secr inh 4.
`O=C(COc1cccc2ccccc12)NNC(=O)c1cnccn1` gave SW480 rerep 0%, MCF10A rerep 11%, Chronic BCR inh -4%, DT40 TDP1 CPT inconclusive, TDP1 cell noCPT 16µM* and IL1B secr inh 15.
Screening Cc1cccc(CCNC(=O)C2CCC(CNS(=O)(=O)c3c(C)cc(C)cc3C)CC2)c1 (configuration not stated) returned Chronic BCR inh 2%, DT40 TDP1 CPT inconclusive and TDP1 cell noCPT 16µM*.
For Cc1ccc2[nH]c(=O)c3cc(C(=O)N(C)C4CCCCC4)sc3c2c1 the results were SW480 rerep 1%, MCF10A rerep 2%, Chronic BCR inh -7%, DT40 TDP1 CPT -3% and TDP1 cell noCPT 10%.
`CCOC(=O)c1c(CN2CCNCC2)nc2ccc(Cl)cc2c1-c1ccccc1` gave SW480 rerep inconclusive, MCF10A rerep inconclusive, DT40 TDP1 CPT 4.6µM*, TDP1 cell noCPT 4.6µM* and IL1B secr inh -64*.
For CCOC(=O)c1c(NC(=O)c2noc3c2CC(C(C)(C)C)CC3)sc2c1CCCC2 (configuration not stated) the results were DT40 TDP1 CPT -14% and TDP1 cell noCPT -6%.
CCN(CC)S(=O)(=O)c1cc(C(=O)Nc2ccccc2[N+](=O)[O-])ccc1Cl was read as SW480 rerep 16µM*, MCF10A rerep inconclusive, Chronic BCR inh inconclusive, DT40 TDP1 CPT inconclusive, TDP1 cell noCPT 16µM* and IL1B secr inh -89*.
`CC(=O)c1sc(NC(=O)C(C)Oc2ccc3c(C)cc(=O)oc3c2)nc1C` (configuration not stated) gave SW480 rerep 2%, MCF10A rerep -9%, Chronic BCR inh -5%, DT40 TDP1 CPT -14%, TDP1 cell noCPT inconclusive and IL1B secr inh inactive.
For COc1c(O)cc2oc3cc(O)c(CC=C(C)C)c(O)c3c(=O)c2c1CC=C(C)C the results were DT40 TDP1 CPT 19µM* and TDP1 cell noCPT 12µM*.
For CC(=O)Nc1cccc(-c2csc(Nc3ccccn3)n2)c1 the results were SW480 rerep -5%, MCF10A rerep -7%, Chronic BCR inh inconclusive, DT40 TDP1 CPT inconclusive, TDP1 cell noCPT inconclusive and IL1B secr inh -13.
`CC1CCN(S(=O)(=O)c2ccc3c(c2)N(CC(=O)N(C)Cc2ccccc2)C(=O)CO3)CC1` gave DT40 TDP1 CPT inconclusive and TDP1 cell noCPT 21µM*.
For CC(C)CCNC(=O)C(C)N(Cc1ccc(F)cc1)C(=O)c1ccc(CN2CCOCC2)o1 (configuration not stated) the results were SW480 rerep -4%, MCF10A rerep -4%, Chronic BCR inh -1%, DT40 TDP1 CPT 9%, TDP1 cell noCPT 1% and IL1B secr inh 16.
O=S(=O)(c1ccc(-n2cnnn2)cc1)N1CCN(c2cccc(C(F)(F)F)c2)CC1 was read as DT40 TDP1 CPT -8% and TDP1 cell noCPT -14%.
For CCCOc1ccc(/C=C2/C(=O)ON=C2C)cc1OCC the results were SW480 rerep inconclusive, MCF10A rerep inconclusive, Chronic BCR inh 2%, DT40 TDP1 CPT inconclusive, TDP1 cell noCPT inconclusive and IL1B secr inh -27.
Fc1ccc2c(c1)C(c1ccc(N3CCOCC3)cc1)=NNC(c1cccs1)=N2 was read as SW480 rerep 0%, MCF10A rerep 24%, Chronic BCR inh inconclusive, DT40 TDP1 CPT inconclusive, TDP1 cell noCPT 23µM* and IL1B secr inh -51*.
C=CCN1C(=O)N/C(=C/c2ccc(N3CCOCC3)o2)C1=O was read as SW480 rerep 5.8µM*, MCF10A rerep 5.8µM* and Chronic BCR inh inconclusive.
`COc1ccc(CC(=O)NNC(=O)c2ccc(Br)o2)cc1` gave SW480 rerep -1%, MCF10A rerep 0%, Chronic BCR inh 3%, DT40 TDP1 CPT -8%, TDP1 cell noCPT 17% and IL1B secr inh 7.
Screening Cc1ccc(N(C(=O)C2CCC(=O)N2)C2(C(=O)NC3CCCCC3)CCCCC2)cc1 (configuration not stated) returned SW480 rerep -9%, MCF10A rerep -2%, Chronic BCR inh -1%, DT40 TDP1 CPT -2%, TDP1 cell noCPT 1% and IL1B secr inh 22.
`COc1cc(C(=O)Oc2c(CN3CCOCC3)cc(Cl)c3cccnc23)cc(OC)c1OC` gave SW480 rerep inconclusive, MCF10A rerep inconclusive, Chronic BCR inh -2%, DT40 TDP1 CPT 2.6µM*, TDP1 cell noCPT 5.2µM* and IL1B secr inh 33.
O=C(NCCN1CCC(n2c(=O)[nH]c3ccccc32)CC1)c1ccc(F)cc1Cl was read as DT40 TDP1 CPT inconclusive, TDP1 cell noCPT inconclusive and IL1B secr inh -10.
For CCc1ccccc1NC(=O)CNC(=O)c1ccccc1OCc1c(C)noc1C the results were SW480 rerep -7%, MCF10A rerep 0%, Chronic BCR inh -4%, DT40 TDP1 CPT -6%, TDP1 cell noCPT -21% and IL1B secr inh -8.
Screening COCCN(C(=O)c1cc(CN2C(=O)c3ccccc3C2=O)ccc1OC)c1c(N)n(CC(C)C)c(=O)[nH]c1=O returned SW480 rerep -36%, MCF10A rerep inconclusive, DT40 TDP1 CPT -5%, TDP1 cell noCPT 14% and IL1B secr inh 0.
`CCOc1ccc(C2=C(C(=O)CC)Sc3nncn3N2C(=O)CC)cc1` gave Chronic BCR inh inconclusive, DT40 TDP1 CPT 16µM* and TDP1 cell noCPT inconclusive.
For COc1cc(NC(=O)c2cc3cc4ccc(OC)c(Cl)c4nc3s2)cc(OC)c1 the results were DT40 TDP1 CPT -27% and TDP1 cell noCPT -21%.
`CC1CN(C(=O)COC(=O)c2cnc(Cl)c(Cl)c2)CC(C)O1` (configuration not stated) gave SW480 rerep -3%, MCF10A rerep inconclusive, Chronic BCR inh 5%, DT40 TDP1 CPT 6%, TDP1 cell noCPT -1% and IL1B secr inh -72*.
Screening CNC(=O)CSc1nc2nn(-c3ccccc3)c(=O)c-2c2n1CCCCC2 returned SW480 rerep 8%, MCF10A rerep 7%, Chronic BCR inh 1%, DT40 TDP1 CPT 33%, TDP1 cell noCPT -11% and IL1B secr inh 42.
For CCc1nc(N)nc(N)c1-c1ccc(N(C)Cc2ccccc2)c([N+](=O)[O-])c1 the results were SW480 rerep 22%, MCF10A rerep 14%, DT40 TDP1 CPT 4.6µM*, TDP1 cell noCPT 0.65µM* and IL1B secr inh -98*.
Screening O=c1[nH]nc(Br)c(=O)n1C(c1ccccc1)c1ccccc1 returned SW480 rerep 2%, MCF10A rerep 0%, DT40 TDP1 CPT 21µM*, TDP1 cell noCPT inconclusive and IL1B secr inh -5.
